In PubChem BioAssay (NCATS):
Results filed as inconclusive are left out. Calls of active or inactive are those of the source. Calls follow the shape of the dose curve; as a rule, active = well fitted inhibition curve with a large enough effect; inconclusive = small, poorly fitted or top-dose-only effect; inactive = flat fitted curve, though single readings scatter.

Legend:
Assay in all cases: qHTS profiling for inhibitors of Plasmodium falciparum proliferation (AID 504749); also: nearly all actives have a fitted effect of over 60% in size
Details in all cases: P. falciparum in erythrocytes, SYBR Green DNA, 72 h; series mostly up to 28.7 µM
DIV14 = tested on: DIV14
In short: (§1)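 P. falciparum-infected erythrocytes (0.3% parasitemia, 2.5% hematocrit) incubated with compound 72 h at 37 C, 5% CO2. Parasite DNA detected by SYBR Green after lysis, overnight at room temperature; normalised to 0.29 uM artemisinin and DMSO.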

DIV17 = tested on: DIV17
In short: as §1

DIV30 = tested on: DIV30
In short: as §1

Dd2 = tested on: Dd2
In short: as §1

ECU = tested on: ECU
In short: as §1

FAB9 = tested on: FAB9
In short: as §1

GB4 = tested on: GB4
In short: as §1

HB3 = tested on: HB3
In short: as §1

ICS = tested on: ICS
In short: as §1

JCK = tested on: JCK
In short: as §1

N140 = tested on: N140
In short: as §1

P93_24 = tested on: P93_24
In short: as §1

P94_40 = tested on: P94_40
In short: as §1

PAD = tested on: PAD
In short: as §1

PC15 = tested on: PC15
In short: as §1

PC26 = tested on: PC26
In short: as §1

PC49 = tested on: PC49
In short: as §1

SC27B = tested on: SC27B
In short: as §1

TAB109 = tested on: TAB109
In short: as §1

TAB113 = tested on: TAB113
In short: as §1

Measured: Potency
Potency is read from the fitted curve at half-maximal effect.

Oc1c(Br)cc(Br)cc1Br
inactive: all assays above

CCN(Cc1ccc(Cl)nc1)/C(=C/[N+](=O)[O-])NC
inactive: all assays above

CC(C)(O)C(Cl)(Cl)Cl
active: DIV14 1.51 µM | DIV17 1.51 µM | DIV30 5.36 µM | Dd2 2.51 µM | ECU 3.98 µM | FAB9 7.94 µM | GB4 2.69 µM | HB3 2 µM | ICS 891 nM | JCK 11.2 µM | N140 2.51 µM | P93_24 2.24 µM | P94_40 2.51 µM | PAD 3.55 µM | PC15 2.24 µM | PC26 8.49 µM | PC49 7.08 µM | SC27B 4.47 µM | TAB109 3.16 µM | TAB113 4.47 µM

C[N+]1(CCC(C(N)=O)(c2ccccc2)c2ccccc2)CCCCC1
inactive: all assays above

O=c1n(Cl)c(=O)n(Cl)c(=O)n1Cl
inactive: all assays above

CC(C)[N+](C)(CCC(C(N)=O)(c1ccccc1)c1ccccc1)C(C)C
inactive: all assays above

OC(O)C(Cl)(Cl)Cl
inactive: all assays above

COC(=O)C1=CCCN(C)C1
inactive: all assays above

C[C@H]1C(=O)O[C@@H]2CCN3CC=C(COC(=O)[C@](C)(O)[C@]1(C)O)[C@H]23
not listed: TAB109
inactive: all other assays above

COP(=S)(OC)Oc1ccc(Sc2ccc(OP(=S)(OC)OC)cc2)cc1
inactive: all assays above

CCN(CC)C(C)C(=O)c1ccccc1 (stereo not drawn)
not listed: TAB113
inactive: all other assays above

NC(=O)CN1CCCC1=O
inactive: all assays above

CCC(=O)O[C@H]1CC[C@H]2[C@@H]3CCC4=CC(=O)CC[C@]4(C)[C@H]3CC[C@]12C
inactive: all assays above

O=C(CCCN1CCC(n2c(=O)[nH]c3ccccc32)CC1)c1ccc(F)cc1
active: DIV14 0.642 µM | DIV17 0.642 µM | DIV30 2.56 µM | Dd2 1 µM | ECU 1.78 µM | FAB9 3.98 µM | GB4 0.809 µM | HB3 1 µM | ICS 316 nM | JCK 3.55 µM | N140 0.891 µM | P93_24 0.891 µM | P94_40 0.891 µM | PAD 1.12 µM | PC15 1.26 µM | PC26 2.56 µM | PC49 2.82 µM | SC27B 2 µM | TAB109 1 µM | TAB113 1.26 µM

CN(C)C(=S)SSC(=S)N(C)C
active: DIV14 1.9 µM | DIV17 1.51 µM | DIV30 1.69 µM | Dd2 1 µM | ECU 6.31 µM | FAB9 6.31 µM | GB4 2.13 µM | HB3 1.26 µM | ICS 891 nM | JCK 8.91 µM | N140 1.78 µM | P93_24 2.51 µM | P94_40 2 µM | PAD 2 µM | PC15 3.16 µM | PC26 3.79 µM | PC49 11.2 µM | SC27B 6.31 µM | TAB109 1.58 µM | TAB113 3.98 µM

CCOC(=O)NC(O)C(Cl)(Cl)Cl (stereo not drawn)
inactive: all assays above

c1ccc2nc(N3CCNCC3)ccc2c1
inactive: all assays above

NCc1cccnc1
inactive: all assays above

CCS(=O)(=O)C(C)(C)S(=O)(=O)CC
inactive: all assays above

CCC1(CC)C(=O)NC(=O)NC1=O
inactive: all assays above

NC(=O)OCCCc1ccccc1
inactive: all assays above

Cc1ccc(N=CN(C)C=Nc2ccc(C)cc2C)c(C)c1
inactive: all assays above

C[C@]12CC[C@H]3[C@@H](CC=C4C[C@@H](O)CC[C@@]43C)[C@@H]1CC[C@@H]2O
inactive: all assays above

Cc1ncc2n1-c1ccc(Cl)cc1C(c1ccccc1F)=NC2
inactive: all assays above
